Source: the OligoGym collection
Note: reference of the scale not given here.

What follows are sequences tested against NGDN (assay: pooled miR-30 sensor sort-seq; sequence = guide strand). Details: shRNA.
In the case of ATATTTCTTAGACACTCCCTTC, the sensor-assay potency score (higher = more potent) is reported as -0.888.
TAGGATTCTGATCCTCATCAAG showed a sensor-assay potency score (higher = more potent) of -1.32.
Sequence TTTCTCTCGCTTACTGACGCTC has a sensor-assay potency score (higher = more potent) of -0.845.
TTGCTCATCATATTGCTGGGAT was tested, and the sensor-assay potency score (higher = more potent) was 0.439.
TTCTAGACGCTTCTTCTCCCGC was tested, and the sensor-assay potency score (higher = more potent) was -0.831.
TTCGCCGTCCTTTCTCTCGCTT was tested, and the sensor-assay potency score (higher = more potent) was -0.269.
TTTCTGTAGGATAGGCACCAGC was tested, and the sensor-assay potency score (higher = more potent) was -1.35.
TAATGTACTGGAACCAAGCGTG showed a sensor-assay potency score (higher = more potent) of -0.00853.
For TTTTCTTCCGACCTTTCTGAGG, the sensor-assay potency score (higher = more potent) was -1.13.
Work on TGTCACTGCAGTCTTGATCAGC yielded a sensor-assay potency score (higher = more potent) of -0.949.
Sequence TACAGCCATCACTTGCTCCTGG has a sensor-assay potency score (higher = more potent) of -0.0207.
In the case of TTGCTCGTTTTCGCCGTCCTTT, the sensor-assay potency score (higher = more potent) is reported as -1.03.

These sequences were tested against NHP2 in the same assay as above. Details: shRNA.
TTTCTGAACCTCTTTCACCCCG gave a sensor-assay potency score (higher = more potent) of 0.283.
For TGCATTTGTAGAGCTTCCGCGT, the sensor-assay potency score (higher = more potent) was -0.805.
In the case of TAGAGCTTCCGCGTGAGGCGGC, the sensor-assay potency score (higher = more potent) is reported as -0.484.
TTGACCATTATCACACAGGTGG was tested, and the sensor-assay potency score (higher = more potent) was -0.273.
Sequence TAGACATAGGGCAAATTTCGGT has a sensor-assay potency score (higher = more potent) of -0.754.
TTCTGCTTCACCGCTTTCTTGA was tested, and the sensor-assay potency score (higher = more potent) was -0.609.
For TTGACCAGCAGCTCCTGGTAGG, the sensor-assay potency score (higher = more potent) was -0.886.
With TTCACCGCTTTCTTGATGCATT the sensor-assay potency score (higher = more potent) was -0.959.
Sequence TTTGTAGAGCTTCCGCGTGAGG has a sensor-assay potency score (higher = more potent) of -1.63.
Sequence TTCTGAACCTCTTTCACCCCGC has a sensor-assay potency score (higher = more potent) of -0.0214.
In the case of TCTGCTTCTGCTTCACCGCTTT, the sensor-assay potency score (higher = more potent) is reported as 0.228.
Work on TTTCTTGATGCATTTGTAGAGC yielded a sensor-assay potency score (higher = more potent) of -0.635.

The sequences below were run against NKIRAS2 in the same assay as above. Details: shRNA.
Sequence TTATTGTGTCCAACCAATGCAT has a sensor-assay potency score (higher = more potent) of -0.509.
Work on TTGCCAAGGACCACGATGGTGA yielded a sensor-assay potency score (higher = more potent) of -0.541.
TTGCGTCATCTTGCTGGCCAAG showed a sensor-assay potency score (higher = more potent) of -1.52.
TTGTTCTTCCGGCTGAGGGGGA gave a sensor-assay potency score (higher = more potent) of -0.774.
Sequence TTGAGCAGCTCCACACGCTGAA has a sensor-assay potency score (higher = more potent) of -0.404.
In the case of TGCGTCTCGATCATCTCCGAAC, the sensor-assay potency score (higher = more potent) is reported as -1.51.
For TATTGTGTCCAACCAATGCATC, the sensor-assay potency score (higher = more potent) was -1.63.
In the case of TATAATAGGAACTCAGACCCAA, the sensor-assay potency score (higher = more potent) is reported as -0.0468.
TCTCGATCATCTCCGAACCCAC gave a sensor-assay potency score (higher = more potent) of -1.49.
For AAAGACTCTCTGCTATCTGTGC, the sensor-assay potency score (higher = more potent) was -0.545.
Work on TGTAAGTCACACTTGTTGCCAA yielded a sensor-assay potency score (higher = more potent) of 0.157.
TTTGTCAATCTCCTTCTTGAGC was tested, and the sensor-assay potency score (higher = more potent) was -1.29.

The sequences below were run against NKPD1 in the same assay as above. Details: shRNA.
For TTGTCGGGCACGTACTCGTAGA, the sensor-assay potency score (higher = more potent) was -1.44.
In the case of TTGAGCAGGCTGCCGCTCGGGC, the sensor-assay potency score (higher = more potent) is reported as -0.937.
TCTCGCGGTACAACAGGTCGTC gave a sensor-assay potency score (higher = more potent) of -0.615.
For TTGTCGCGGAAAACGTCCCAGA, the sensor-assay potency score (higher = more potent) was -1.15.
